Measured values as given in paper PMC12864922, “TDP-43 directly inhibits mRNA accumulation in neurites through modulation of mRNA stability”.
In all, about 9,900 sequences were measured (“r (bound/input frequency ratio)”: median about 0.7, highest 2% from about 6.5 on). What follows is part of a selection rich in the highest values, with near analogues and random picks from the rest.

B1: ENSMUSG00000004113.108|Cacna1b|97:101;113:118;234:238 (ssRNA)
RNA: GGGAGUUCUACAGUCCGACGAUCGCUUCGAUAUCCGCAUGCUAGGACCCAGCAAAUCCAAAUCCUAUGUCAUGGCCUCCAGCAUCCAGGGUGGGUCCUUGGGACUUUUCUUAGGAGGGACUUUCUGAGCCUCGUGGAGACACACGUUUGUCCAAAACACACGCAUGGGAGAUAGGGUACCCCUGAAAGCAAGGAAAGGAGCCCAGCUGUGGCCUGGUAGCACCUGCCGGCACCAGUGAUCUCACGUCUCUUGUGGUCUUGGAGUCAAAUAGCACAUCAUACUAGAGAUGCGCUCAAGGGCCUGCUCUUGCGGUCGCACUAGUGUGGAAUUCUCGGGUGUCAAGG
B2: ENSMUSG00000042529.323|Kcnj12 (ssRNA)
RNA: GGGAGUUCUACAGUCCGACGAUCGCUUCGAUAUCCGCAUGCUAGAUGCUGUAUUUUCAAAUUCUCCUGCCCUCUUUUCCCCUUUUUCCCUGUAUUUAUUUAUUGCUUGUGCUAAAGACCAAACUAGCCGCCCCCUUUAGUGCACCCAAUGGAGGAAGCCACUGAGGGGGGAGCCGUGUGCCUGUGCCAGGCAGGAAAGCUUGGCCCCUGGGAAGUGUGUGAGAAGGAAAACCAGGGUGUGUGUGCACGCAUGUGCAGACGUGCUCACACGAUCGUCUCCCUGUGUGGGAAACUUGGUAUGCAGCUCUUGCGGUCGCACUAGUGUGGAAUUCUCGGGUGUCAAGG
B3: ENSMUSG00000031028.526|Tub (ssRNA)
RNA: GGGAGUUCUACAGUCCGACGAUCGCUUCGAUAUCCGCAUGCUACUUUCUCUUUUAUGGAAAUGGCAGGUCUAUUUGCCUCAAACGUUAUGUAGAAGUAGUUCUAAGUUUAACAAGCAAUAGAGAUGACUGCUUAGCUAGGAUCUGCAGGGAGCUCUGCUCUGCAAGCACAACACCUGUCUCAUAGAUGGACAGCCUGGUUUCCCUUCUCAGCAGUCCUGGCCUCCCCUUCUCUGUAUUCCUUGCCCCAGCUACGAUAUCCUCAUGGGAUUUCAGGAUGCCAGGUGCCAUCAAAGCAUGCUUUUCUCUUGCGGUCGCACUAGUGUGGAAUUCUCGGGUGUCAAGG
B4: ENSMUSG00000061578.913|Ksr2|118:122 (ssRNA)
RNA: GGGAGUUCUACAGUCCGACGAUCGCUUCGAUAUCCGCAUGCUACAGAGACAGAUUUCCCAGAAUCCCUGGGCCACUUCUCAAUUCUACCCAUGACAGACAUGUCCCAUCCAUGAGCCCAGAUAGUCAAAGACUUCAGCACAAGGGUGUUUAGAGUAGGCACACACGAAGUAUCAAUAAGGUUAUUGAGAUGAGGAUUUAGAAAGAUCCAUGUAUAAAAGGUCUAGAAGGAUGAAGAUCUAAAACAAGAAGACUGCAUGUUAACGCUCCUGCCACUGUUGCCCCUUCCUUUACCCUUGGCAGACCUCUUGCGGUCGCACUAGUGUGGAAUUCUCGGGUGUCAAGG
B5: ENSMUSG00000043670.121|Diras1 (ssRNA)
RNA: GGGAGUUCUACAGUCCGACGAUCGCUUCGAUAUCCGCAUGCUAUGUCUGCACACCAGGGUGGAUGGGCCCGAGGGCUGGGCCUCAGGCACCAGGCAAUAAACACAGGGCCUGCAGCAAUGCCCUGGCCACCCCGAGUACCACCUCUGGAAUAGCAGACGCCCACAGCACAAGCCCAGGACUGUCCCUUCAGGGGAGGCACACUGGAACCCUGAACUUGGAGUGUGGAGUGGCUGCCUGGACACUGCCCACCUGGACACCAGCCUUCUGCUGAGAUAGAGACCUUGGCACAGUGGCACCUCGACCUCUUGCGGUCGCACUAGUGUGGAAUUCUCGGGUGUCAAGG
B6: ENSMUSG00000042529.382|Kcnj12 (ssRNA)
RNA: GGGAGUUCUACAGUCCGACGAUCGCUUCGAUAUCCGCAUGCUAUAAGGUGGGUUUCAUGCUCACCAACCUGAACUGGUCAGGCUGGAUGCUGGCCACAGACAUGAUCAGUCCGACUUGAGUCCCUGCCCUGCCCUGGUUAUGCAGGCUGUACGACGCAGUGUGCAUCAGUCUGAGGAGUCUGGUGGUAAGUAAGCCUCUGCAGCAGACCCUGUCGGAGGCCAUGGGGGCGUGUGUGUGUGUGUGUGUGUGUGUGUGUGUGUGUGUGUGUGUGUGUGUGUGUGAACAUGUGUGAGGGUGUGGAGCUCUUGCGGUCGCACUAGUGUGGAAUUCUCGGGUGUCAAGG
B7: ENSMUSG00000061578.1090|Ksr2 (ssRNA)
RNA: GGGAGUUCUACAGUCCGACGAUCGCUUCGAUAUCCGCAUGCUAAGCAGCCAACCAUGAAAAUAGAGGUUUGUAAUGUACAGAAGGCUGGGGGAGCUUUCAGGGGUGUGGCCAGUUAUGUACAGAUGUGAAGCUGAGGUCUGAAGGAAAUGGAGGAAGUAGGAAGAUCAGACUGGUUGAAUUAGAAGUCUGUCACUCUAGGUGCUAAGUGACCUUGGACCCAGUCAGUUCUUGGAUUUCUGUUGUAGCCCAGGCUAGCCUCGAACCCUUGAUCCUCCUGUUCCUGGUAGAGAAACAGCCACUAACUCUUGCGGUCGCACUAGUGUGGAAUUCUCGGGUGUCAAGG
B8: ENSMUSG00000061578.39|Ksr2 (ssRNA)
RNA: GGGAGUUCUACAGUCCGACGAUCGCUUCGAUAUCCGCAUGCUAAGGGUCCCAUGUGUGGUGUGAAGGAGCCACAGACUGAGCACACCACCUCGGACUGUGGAGACCAAGACACAUGCCCAGUGGGCAGACUCAGACUCACACGCUGGACCAGUGUGUGCGCAUGUGUCUACACAUGGACAGGGCCAACUGCUAUCCUUCUGCCUGGACGAGCCAGCUGUGGAGUGUCCCAGCUGUGCUAUCCUGGAACACAGAACCAGGAUGGAACCAGAAACAAUACACCUGCUCCGUUGUCAAGGCUUCUACUCUUGCGGUCGCACUAGUGUGGAAUUCUCGGGUGUCAAGG

target: TDP-43 (Homo sapiens, UniProt Q13148 1-414); test: RNA Bind-n-Seq with designed 260-mer pool; 25 mM Tris-HCl, 150 mM KCl, 3 mM MgCl2, BSA (printed 500 mg/mL), 20 units/mL SUPERase IN; pH not stated; 500 nM RNA pool, 1 h, 4 C; TDP-43 5, 50, 500 nM; high values mean tight binding; conditions: protein: recombinant; tags: SBP (GST cleaved off with PreScission; pGEX-GST-SBP)
Sequence (Q13148 whole entry): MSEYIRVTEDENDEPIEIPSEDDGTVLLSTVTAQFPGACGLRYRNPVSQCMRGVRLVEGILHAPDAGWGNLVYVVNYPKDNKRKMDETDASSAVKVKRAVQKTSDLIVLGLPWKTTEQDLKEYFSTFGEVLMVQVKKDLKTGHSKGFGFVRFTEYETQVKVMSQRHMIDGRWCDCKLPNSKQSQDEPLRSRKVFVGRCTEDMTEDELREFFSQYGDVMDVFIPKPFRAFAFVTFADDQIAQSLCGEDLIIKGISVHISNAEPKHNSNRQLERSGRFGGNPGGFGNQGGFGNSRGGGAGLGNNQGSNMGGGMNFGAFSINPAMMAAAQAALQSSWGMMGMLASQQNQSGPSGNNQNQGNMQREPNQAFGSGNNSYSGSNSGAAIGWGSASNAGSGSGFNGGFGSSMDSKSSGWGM
Outline: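 Duplicate measurements used two independent batches of recombinant SBP-tagged TDP-43, which was captured on streptavidin beads at 5, 50 or 500 nM. The beads were incubated with 500 nM of an in vitro-transcribed 260-nt 3′ UTR oligo pool for 1 h at 4 °C in 25 mM Tris-HCl, 150 mM KCl, 3 mM MgCl2, BSA and SUPERase IN. After washing, biotin elution, reverse transcription, PCR amplification and sequencing, binding was expressed as R: each oligo's normalized read abundance in the bound sample over its abundance in input.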

Row | Binder | binding signal
1 | B1 | 0.293 R (bound/input frequency ratio)
2 | B2 | 2.13 R (bound/input frequency ratio)
3 | B3 | 0.219 R (bound/input frequency ratio)
4 | B4 | 0.457 R (bound/input frequency ratio)
5 | B5 | 0.914 R (bound/input frequency ratio)
6 | B6 | 6.14 R (bound/input frequency ratio)
7 | B7 | 1.34 R (bound/input frequency ratio)
8 | B8 | 0.764 R (bound/input frequency ratio)
